Shown are actives, neighbours in structure and some others; about 21% of the full set was active somewhere.
NS1 function inh = qHTS Assay for Inhibitors of Influenza NS1 Protein Function; Potency, µM (titrated, usually from 46.1 µM); actives 0.4% (n = 270,000); calls by dose curve; note: actives are rising curves; nearly all actives have a fitted effect of over 50% in size
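Recovery from NS1-induced slow growth read by OD600 in budding yeast switched to galactose assay medium (pH 6.0, -URA) at 1:100 dilution. Compound 23 nl per well; the matching strain lacking NS1 serves as control.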
CHX counter = Cycloheximide Counterscreen for Small Molecule Inhibitors of Shiga Toxin; actives 12% (n = 300,000); max response, %; cell reporter, cycloheximide protein synthesis inhibition counterscreen; AID 2314, 2010; in the data active = max response mostly above about 13%, no sharp cut-off; inactive = mostly below about 14%; note: read at 38.3 µM for the half of the compounds with a filed dose
Shiga inhibitor = A qHTS for Small Molecule Inhibitors of Shiga Toxin | actives 9.2% (n = 290,000) | Vero cells, Shiga toxin protein synthesis inhibition reporter | inhibition, % at 38.7 µM | AID 2315, 2010; in the data active = inhibition mostly above about 28%, no sharp cut-off; inactive = mostly below about 43%
Pf growth 96h = Primary qHTS for delayed death inhibitors of the malarial parasite plastid, 96 hour incubation | actives 6.9% (n = 320,000) | P. falciparum luciferase reporter growth, 96 h | Potency, µM (series often up to 28.7 µM), actives largely listed as inhibitors
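Readout is luminescence from an integrated firefly luciferase in P. falciparum. Red cells, 2% hematocrit and 0.05% parasitemia final, were cultured with compound through two parasite generations (96 hours) at 37 C, 5% CO2.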
Pf growth 48h = Primary qHTS for delayed death inhibitors of the malarial parasite plastid, 48 hour incubation. P. falciparum luciferase growth in erythrocytes, 48 h. AID 504832, 2011. Potency, µM (top dose mostly 28.7 µM), most hits filed as inhibitors. actives 5.9% (n = 310,000)
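Luminescence readout; reporter = integrated firefly luciferase in P. falciparum. RBC culture at 2% hematocrit, 0.1% parasitemia final, 37 C/5% CO2; decreased signal taken as growth inhibition.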
Sm TGR inh = qHTS Assay for the Inhibitors of Schistosoma Mansoni Peroxiredoxins | actives 3% (n = 360,000) | Potency, µM (top dose mostly 114 µM), most hits filed as inhibitors | purified TGR, DTNB reduction, TNB absorbance 405 nm | Schistosoma mansoni thioredoxin glutathione reductase (TGR), Q962Y6; note: nearly all actives have a fitted effect of over 60% in size
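TGR 20 nM + NADPH 100 uM (dispensed conc.), cpd preinc 15 min RT; start with NADPH (500 uM addition) then DTNB (15 mM addition). Kinetic TNB absorbance, 405 nm filter. Four-parameter Hill fit across titration.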
A number is an active result; – = inactive; ? = inconclusive; · = no result shown; [ ] = dose if it differs, or a comment. Unless noted, calls come from the whole dose curve; as a rule, active = well fitted curve in the direction sought with a large enough effect; inconclusive = small, poorly fitted or top-dose-only effect, or another doubt; inactive = no such curve, though single readings can be large; an effect the other way counts as inactive or inconclusive.

SMILES	NS1 function inh	CHX counter	Shiga inhibitor	Pf growth 96h	Pf growth 48h	Sm TGR inh
COCc1ccc(CN2CCc3c([nH]c4ccccc34)C2C(C)(C)C)o1 (centres undefined)	–	21	–	–[5.75 µM]	–	–
COc1ccccc1C(C)NC(=O)CCOc1cccc(C)c1 (centres undefined)	·	–	–	–	?	–
Cc1ccc2[nH]c(-c3ccccc3)c(CN3CCCC3)c(=O)c2c1	–	–	–	–	?	–
O=C(CSc1ccc(Cl)cc1)N1CCOCC1	–	29.2	68.3	·	–	–
Oc1ccc(COC2CCCC2)c2cccnc12	·	·	·	8.3µM	1.3µM	18µM
Cc1ccc(NC(=O)CN2CCCC2)cc1	–	–	·	–	–	–
CN(C(=O)c1cccc(N2C(=O)C3CC=CCC3C2=O)c1)C1CCCCC1 (centres undefined)	–	–	–	10µM	?	–
Cc1cc(C)n(CC(O)COc2ccccc2[N+](=O)[O-])n1 (centres undefined)	–	28.0	–	?	–	–
COc1ccc(OC)c(C2CC(=O)N3CN(c4cccc(Cl)c4)CSC3=C2C#N)c1 (centres undefined)	–	–	–	7.4µM	·	50µM
CC1OC23CCCCC2C(C#N)(C(=N)O3)C1(C#N)C#N (centres undefined)	–	–	–	–	–	?
Cc1ccc(/C=C/S(=O)(=O)NCC(=O)O)cc1	–	–	–	–[1.15 µM]	–	–
COC(=O)CN1C(c2cccc(Cl)c2)=Nc2ccc(Cl)cc2C1c1ccccc1 (centres undefined)	–	–	–	1.65µM	2.33µM	–
COC(=O)C1(CC2CC(c3cccc(Br)c3)=NO2)CCN(C(=O)OC(C)(C)C)CC1 (centres undefined)	–	–	–	–	?	–
N#CC(Cc1cccc(CC(C#N)(c2ccccc2)c2ccccc2)c1)(c1ccccc1)c1ccccc1	?	–	–	0.83µM	1.2µM	–
Cc1nc(CSc2nnc(Nc3cccc(C)c3C)s2)cs1	–	–	–	7.4µM	?	–
Cc1cccc(CN2CCc3c([nH]c4ccccc34)C2CC(C)C)n1 (centres undefined)	–	–	–	10µM	9.3µM	–
COc1ccc(NC(=O)COc2nsnc2N2CCCCC2)cc1	–	–	–	?	–	–
C#Cc1ccc([C@H]2C=C(C(=O)N3CCN(Cc4ccccc4)CC3)O[C@@H](OCc3ccc(CO)cc3)C2)cc1	–	–	–	2.3µM	3.3µM	45µM
NC(N)=NS(=O)(=O)c1ccc(NC(=S)NC(=O)c2sc3ccccc3c2Cl)cc1	–	–	–	–	–	–
CC(C)[C@H]1C(=O)Nc2ccccc2N1C(=O)N[C@@H](Cc1ccccc1)C(=O)N[C@H](C(=O)O)c1ccccc1	?	–	–	?	–	?
C=CCNC(=O)C1CCN(c2ccc(S(=O)(=O)N3CCOCC3)cc2[N+](=O)[O-])CC1	–	–	–	?	?	–
COc1ccc(-c2ccc3ccccc3n2)cc1	–	40.7	70.5	–	–	–
N#C/C(=C/c1ccc(Br)o1)C(N)=O	–	–	–	–	?	–
Oc1c(N=NC(=S)Nc2ccccc2F)c2ccccc2n1Cc1ccccc1Cl	·	–	–	?	5.22µM	–
C[C@@H]1C[C@@H]([C@H](O)CC2CC(=O)NC(=O)C2)C(=O)[C@@H](C)C1	·	·	·	0.1µM	0.1µM	–
SMILES	NS1 function inh	CHX counter	Shiga inhibitor	Pf growth 96h	Pf growth 48h	Sm TGR inh
Cc1noc(N)c1C(=O)Nc1ccc(F)c(Cl)c1	–	–	–	–	2.33µM	–
COc1ccc(NS(=O)(=O)c2cccc(C(=O)NCc3ccccc3CN3CCCC3)c2)cc1	·	·	·	13µM	13µM	–
[O-]/[N+](=C/c1ccccc1)c1ccccc1	·	·	·	?	–	–
C#CCNC(=O)/C=C/c1ccc(OC)cc1	–	40.3	59.1	–	–	–
O=[N+]([O-])c1cccnc1N1CCN(c2ccccc2F)CC1	·	18.0	–	–	–	–
CSc1ccc(NC(=O)NCCN2CCc3ccccc3C2)cc1	–	16	–	–	–	–
O=C1NCCN(Cc2ccc(Cl)c(F)c2)C1CC(=O)N1CCCCO1 (centres undefined)	–	–	–	–	?	25µM
CCOC(=O)c1ccc(NC(=S)NNC(=O)COC)cc1	–	–	–	?	–	–
Cc1nnc(NC(=O)CSc2nccn2-c2ccc(F)cc2)s1	·	44	59	?	?	–
Cn1c(-c2ccc3ccccc3n2)[n+](C)c2ccccc21	–	53	72	0.93µM	?	–
CC(C)C[C@@H](N)C(=O)Nc1ccc2ccccc2c1	–	·	·	·	·	·
